Each structure is given as a SMILES string. Among all 310,000 compounds or so, about 11,000 (3.5%) were called active. About 8% were inconclusive and are not listed. The sample holds actives, similar compounds and a random draw of the others, so the mix is not that of the screen. Unmarked numbers belong to inactive results. Calls follow the shape of the dose curve; as a rule, active = well fitted inhibition curve with a large enough effect; inconclusive = small, poorly fitted or top-dose-only effect, or effect the other way; inactive = flat fitted curve, though single readings scatter.

From PubChem BioAssay AID2546 (National Center for Advancing Translational Sciences (NCATS), 2010) come the findings set out here.
% is scaled to controls: 0 for no effect and ±100 for the full control effect; potency is read from the fitted curve at half-maximal effect.

The nature of this test: VP16 counterscreen qHTS for inhibitors of ROR gamma transcriptional activity.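 Also: Gal4-VP16 expression switched on by copper sulfate through the metallothionein promoter; nearly all actives have a fitted effect of over 50% in size.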 The note with it: Drosophila S2 Gal4-VP16 UAS-luciferase, luminescence, 20 h; series mostly up to 53.6 µM; activity, negative = inhibition: at the top concentration.
Turning to `Cc1onc(C(=O)NN)c1C(=O)N1CCN(C(c2ccccc2)c2ccccc2)CC1`, the “activity, negative = inhibition” value is -9.37%. The same measure, in the same setting: then `CCCCc1nc2cc(C(=O)N3CCCCC3CCO)ccc2o1` (stereo not given), with -3.46%. On to `CCOC(=O)/C(=C\c1ccc([N+](=O)[O-])cc1)C(=O)c1cc(C(C)=O)c(Nc2ccccc2)s1`, for which the Potency is 5.62 µM (active). For `O=C(NCCc1ccccc1)c1ccc2c(c1)N(Cc1ccccc1)CCS2`, the “activity, negative = inhibition” value was -10%.

As to `CCc1ccc2c(c1)C1(NN=C(c3ccccc3)S1)C(=O)N2` (stereo not given), the Potency was 6.31 µM (active). In the case of `CC1=NN(C(=O)c2ccccc2Br)C(O)(c2cccnc2)C1` (stereo not given), the Potency is 12.6 µM (active).

Turning to `C/C(=N\NC(=O)Cc1ccc(Cl)cc1)c1ccccn1`, the Potency is 2.51 µM (active). As for `Cc1ccnc(SCC(N)=O)n1`, the “activity, negative = inhibition” value was 13.3%. For the molecule `CCN1CCN(CCNC(=O)c2ccc3c(c2)NC(=O)/C(=C\c2ccc(OC)c(OC)c2)S3)CC1`, the “activity, negative = inhibition” value was -5.66%. As to `Cc1ccc(S(=O)(=O)N(CC(=O)Nc2cccnc2)c2ccc(Br)cc2)cc1`, the “activity, negative = inhibition” value is -5.32%. Same read-out and setting: then `CC(=O)Nc1ccc(NC(=O)CN2C(=O)COc3ccc(S(=O)(=O)N4CCCCC4)cc32)cc1`, with -2.53%. The same measure, in the same setting: then `O=C(Nc1cccc(NC(=O)c2ccc(Br)cc2)c1)c1ccccc1`, with -10.1%; and `CCC(=O)N1CCN(c2ccccc2NC(=O)COc2cccc(C)c2C)CC1`, with 4.11%. On the same count and under the same terms, next, `Nc1c(C(=O)NCc2ccccc2)nnn1Cc1cccc(Cl)c1`: 7.37%; `O=C(c1cnn(-c2ccc(Cl)cc2)c1)c1ccccc1O`: -29.8%. As to `COc1cccc(/C=N/NC(=O)c2[nH]nc3c2CCc2ccccc2-3)c1O`, the Potency is 0.794 µM (active).

On to `CC/C(C)=N/Nc1nc2sc3c(c2c(=O)[nH]1)CC(C)(C)OC3`, for which the “activity, negative = inhibition” value is -5.75%.

In the case of `COc1ccc(CNC(=O)c2cc(=O)c3c(C)cc(C)cc3o2)cc1`, the “activity, negative = inhibition” value was 3.05%. On the same count and under the same terms, then `Cc1cccc(C(=O)N2CCCC(Nc3ccc(C(C)C)cc3)C2)n1` (stereo not given), with -6.89%; and `Cc1ccc(OCCOc2cccc(/C=N/NC(N)=O)c2)cc1`, with -10.6%; and `O=C(/C=C/c1ccccc1[N+](=O)[O-])NCC1CCCO1` (stereo not given), with 3.92%.

As for `Cc1cccnc1CCNC(=O)C1CCC(=O)N(Cc2cccc(F)c2)C1` (stereo not given), the “activity, negative = inhibition” value was -1.61%.

`COC(=O)CNC(=O)c1ccc(OC2CCN(C(=O)C3CC3)CC2)cc1`: the “activity, negative = inhibition” value is 3.08%. Consider `COc1ccc(S(=O)(=O)Nc2ccc3oc(C)c(C(C)=O)c3c2)cc1`, for which the Potency was 11.2 µM (active).

On to `Cc1ccc(C)c(N2CCN(C(=O)CCCCn3c(=O)[nH]c4ccccc4c3=O)CC2)c1`, for which the “activity, negative = inhibition” value was -1.55%. `O=c1[nH]c(/C=C\c2cccc(C(F)(F)F)c2)nc(O)c1[N+](=O)[O-]`: the “activity, negative = inhibition” value was -4.83%. Same read-out and setting: then `COC(=O)Cc1ccc(OCC(=O)Nc2ccc(OC(F)(F)F)cc2)cc1`, with -4.79%; and `Nc1cc(N)nc(SCc2cccc(F)c2)n1`, with 12.2%; and `Cc1cc(C(=O)NCCCc2ccccc2)no1`, with 4.71%. In the case of `CCOc1cc(NC(=O)c2ccccc2C(=O)O)c(OCC)cc1NC(=O)c1ccccc1F`, the “activity, negative = inhibition” value is -4.4%. Still for that read-out and setting: then `CSc1ncc(C(=O)NCCCc2ccccc2)c(C)n1`, with 21.5%.

For the molecule `CCC(C)c1ccc(NC(=S)NCc2ccccn2)cc1` (stereo not given), the Potency is 8.91 µM (active). Regarding `Cc1cccc(NC(=S)NCc2ccc3[nH]c4c(c3c2)CCCC4)c1`, the Potency was 7.08 µM (active). In the case of `Cc1n[nH]c(=O)nc1N/N=C/c1cccs1`, the Potency was 11.2 µM (active). For the molecule `COc1cccc(NC(=O)C(=O)c2cn(CC(=O)N3CCOCC3)c3ccccc23)c1`, the “activity, negative = inhibition” value is -11.5%. In the case of `COc1ccc(CCn2c(-c3ccco3)nc3nc4ccccc4nc32)cc1OC`, the “activity, negative = inhibition” value is 0.686%. Same read-out and setting: then `COCC1CCN(C(=O)CCc2nnc(C3(c4ccc(Cl)cc4)CCC3)o2)C1` (stereo not given), with 27.7%; and `CCc1cccc(C)c1N1C(=O)CN(Cc2ccccc2)C1=S`, with -3.99%. Still for that read-out and setting: next, `COc1ccc(-c2cn3cccnc3n2)cc1`: -23.4%. Regarding `COc1ccc(C(=O)NC2CCCc3c2cnn3-c2cccc(C)c2C)c(OC)n1` (stereo not given), the Potency was 12.6 µM (active). In the case of `O=C(c1ccc(Oc2ccc(Cl)cc2)c([N+](=O)[O-])c1)N1CCCC1`, the “activity, negative = inhibition” value is -9.29%. Same read-out and setting: next, `COc1ccc(Cc2nc(-c3ccccn3)no2)cc1OC`: -24.4%. Regarding `Cc1nnc(SCC(=O)N/N=C/c2cn(-c3ccccc3)nc2-c2ccc(F)cc2)n1-c1ccccc1`, the “activity, negative = inhibition” value is 1.16%. Regarding `NC(=O)c1ccc(Nc2ccc3c(c2)CCC3)c([N+](=O)[O-])c1`, the “activity, negative = inhibition” value is -16.3%. The same measure, in the same setting: next, `COc1ccccc1C1C2=C(COC2=O)Nc2cc3c(cc21)OCO3` (stereo not given): 2.3%; `CCCc1cc(C(=O)Nc2ccc(Cl)cn2)cs1`: -25.9%. Same read-out and setting: next, `CCN1CCN(C(=O)C2CCN(S(=O)(=O)c3cc(Cl)ccc3Cl)CC2)CC1`: 4.33%; `Cc1nnc2n1N=C(c1ccccc1)CS2`: 3.4%; `CN(C)CCCNC(=S)NCc1ccc(Cl)cc1`: 7.1%. For the molecule `COc1ccc(-c2nc3c(s2)CCc2onc(-c4ccc(OC)cc4)c2-3)cc1`, the “activity, negative = inhibition” value is 2.49%. Turning to `Cc1ccc(NS(=O)(=O)c2ccc3c(c2)n(C)c(=O)c(=O)n3C)c(C)c1`, the “activity, negative = inhibition” value was -22.3%.

`CC1=C(C(N)=O)C(c2ccc3c(c2)OCO3)n2nc(-c3cccc(C)c3)nc2N1` (stereo not given): the Potency was 20 µM (active). Turning to `COc1cc2[nH]c(=S)n(Cc3ccc(C)o3)c(=O)c2cc1OC`, the Potency is 10 µM (active).

Turning to `COc1ccc(CNC(=O)CCCn2nc(C)c([N+](=O)[O-])c2C)cc1`, the “activity, negative = inhibition” value was -10.7%. Regarding `O=C(CCN1c2ccccc2Sc2ccccc21)Nc1ccccc1`, the “activity, negative = inhibition” value was -5.2%.
